In general, AC50 refers to the concentration at which the activity in the assay is half-maximal.

Active and inactive are the calls of the source. How the source made its calls: active means hit-call score of the fitted dose curve at least 0.9, where 1 is the maximum; inactive means score below 0.9.

This is an account of results in PubChem BioAssay (EPA / NIEHS).

Test [1] is described as follows: CEETOX_H295R_ESTRONE: CeeTox H295R High-throughput Steroidogenesis Assay for Estrone (AID 2283441).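 Further: estrone secreted into medium measured by LC-MS/MS after dansyl derivatization.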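 On AC50: human adrenal H295R cells prestimulated with forskolin for two days.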 As to conditions: actives raise or lower the signal. The procedure, abridged: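 H295R cells prestimulated 48 h with 10 uM forskolin, then exposed 48 h to chemicals in 0.1% DMSO final; estrone in medium extracted with MTBE, dansyl-derivatized, quantified by HPLC-MS/MS; bidirectional fitting versus DMSO, viability by MTT.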

Test [2] can be described thus: CEETOX_H295R_PROG: CeeTox H295R High-throughput Steroidogenesis Assay for Progesterone (PROG) (AID 2283442).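 On AC50: human H295R adrenal cells primed with 10 µM forskolin before dosing; progesterone secreted into medium by H295R cells measured by HPLC-MS/MS.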 As to conditions: actives raise or lower the signal. The procedure, abridged:
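Steps: seed H295R cells and let them adhere overnight; prime 48 h with 10 uM forskolin; dose with compound in DMSO at 0.1% final for 48 h; extract medium steroids with MTBE; measure progesterone by LC-MS/MS. MTT viability was run in the same wells.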

Read-out in test [3]: Tumor necrosis factor receptor superfamily member 6 (Homo sapiens) (UniProt P25445)
As to the kind of experiment: LTEA_HepaRG_FAS: Life Technologies and Expression Analysis (LTEA) Assay for Fas cell surface death receptor (FAS) using HepaRG (AID 2283447). As to conditions: mRNA level, 48 h; actives raise or lower the signal. The essentials:
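Differentiated human HepaRG cells, pre-cultured 48 h, were exposed in duplicate for 48 h to 8-point half-log concentrations (top 100 uM, 0.5% DMSO) in serum-free induction medium; FAS mRNA measured by qRT-PCR, normalized to ACTB/GAPDH/POLR2A, bidirectional fit versus DMSO.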

Read-out in test [4]: Fatty acid synthase (Homo sapiens) (UniProt P49327)
As to the kind of experiment: LTEA_HepaRG_FASN: Life Technologies and Expression Analysis (LTEA) Assay for Fatty Acid Synthase (FASN) using HepaRG (AID 2283448). As to conditions: mRNA level, 48 h; actives raise or lower the signal. The procedure, abridged:
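FASN expression changes, up or down relative to 0.5% DMSO, were measured by qRT-PCR in human HepaRG cells after 48 h treatment with chemicals at eight concentrations (half-log steps from 100 uM).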

Read-out in test [5]: Cyclin D2 (CCND2), CCND2 (gene 894)
As to the kind of experiment: LTEA_HepaRG_CCND2: Life Technologies and Expression Analysis (LTEA) Assay for Cyclin D2 (CCND2) using HepaRG (AID 2283449).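 Further: CCND2 transcript measured by TaqMan qRT-PCR and normalised to three housekeeping genes.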 As to conditions: mRNA level, 48 h; actives raise or lower the signal. The procedure, abridged: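 Differentiated human HepaRG cells were exposed for 48 h in serum-free induction medium to eight half-log concentrations topping at 100 uM (0.5% DMSO vehicle). CCND2 mRNA was quantified by TaqMan qRT-PCR, normalised to ACTB, GAPDH and POLR2A, and fitted bidirectionally against DMSO.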

Read-out in test [6]: Cyclin Dependent Kinase Inhibitor 1A (CDKN1A), CDKN1A (gene 1026)
The test is described as follows: LTEA_HepaRG_CDKN1A: Life Technologies and Expression Analysis (LTEA) Assay for Cyclin Dependent Kinase Inhibitor 1A (CDKN1A) using HepaRG (AID 2283450). As to conditions: mRNA level, 48 h; actives raise or lower the signal. The essentials:
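Read-out is CDKN1A mRNA by TaqMan qRT-PCR, normalized to three housekeeping genes and fitted in both directions against the DMSO baseline. Human HepaRG cells were treated 48 h with test chemicals up to 100 uM in half-log steps, 0.5% DMSO.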

Read-out in test [7]: Cyclin D1 (CCND1), CCND1 (gene 595)
As to the kind of experiment: LTEA_HepaRG_CCND1: Life Technologies and Expression Analysis (LTEA) Assay for Cyclin D1 (CCND1) using HepaRG (AID 2283451).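 On AC50: TaqMan qRT-PCR transcript level normalised to ACTB GAPDH and POLR2A housekeeping genes.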 As to conditions: mRNA level, 48 h; actives raise or lower the signal. The essentials: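 HepaRG plated 48 h, medium switched to serum-free induction medium, chemicals added in duplicate (top 100 uM, half-log steps, 0.5% DMSO) for 48 h, cells lysed, RNA measured by TaqMan qRT-PCR.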

Read-out in test [8]: catalase (CAT), CAT (gene 847)
The test is described as follows: LTEA_HepaRG_CAT: Life Technologies and Expression Analysis (LTEA) Assay for catalase (CAT) using HepaRG (AID 2283452).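 On AC50: TaqMan qRT-PCR signal normalized to ACTB GAPDH and POLR2A housekeeping genes.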 As to conditions: mRNA level, 48 h; actives raise or lower the signal. The procedure, abridged:
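Differentiated HepaRG cells in serum-free induction medium were dosed 48 h in duplicate, eight half-log concentrations from 100 uM in 0.5% DMSO. Transcript measured by TaqMan qRT-PCR, normalised to ACTB/GAPDH/POLR2A, fitted bidirectionally against DMSO.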

Read-out in test [9]: flavin-containing dimethylaniline monooxygenases 3 (FMO3), FMO3 (gene 2328)
The test is described as follows: LTEA_HepaRG_FMO3: Life Technologies and Expression Analysis (LTEA) Assay for flavin-containing dimethylaniline monooxygenases 3 (FMO3) using HepaRG (AID 2283453). As to conditions: mRNA level, 48 h; actives raise or lower the signal. The essentials:
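Differentiated HepaRG cells in serum-free induction medium, exposed 48 h in duplicate to 8 half-log concentrations up to 100 uM in 0.5% DMSO. FMO3 mRNA by qRT-PCR, normalized to ACTB, GAPDH, POLR2A; bidirectional fit vs DMSO.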

Read-out in test [10]: Cytochrome P450 (CYP1A1), CYP1A1 (gene 1543)
The test is described as follows: LTEA_HepaRG_CYP1A1: Life Technologies and Expression Analysis (LTEA) Assay for Cytochrome P450 (CYP1A1) using HepaRG (AID 2283454). As to conditions: mRNA level, 48 h; actives raise or lower the signal. The essentials:
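HepaRG, 48 h post-plating switched to serum-free induction medium; 8-pt conc-response (top 100 uM, half-log, 0.5% DMSO), duplicates, 48 h. Lysis in RLT, TaqMan qRT-PCR for CYP1A1; gain or loss vs DMSO.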

Sequence of Fatty acid synthase (Homo sapiens) (P49327 whole entry, looked up): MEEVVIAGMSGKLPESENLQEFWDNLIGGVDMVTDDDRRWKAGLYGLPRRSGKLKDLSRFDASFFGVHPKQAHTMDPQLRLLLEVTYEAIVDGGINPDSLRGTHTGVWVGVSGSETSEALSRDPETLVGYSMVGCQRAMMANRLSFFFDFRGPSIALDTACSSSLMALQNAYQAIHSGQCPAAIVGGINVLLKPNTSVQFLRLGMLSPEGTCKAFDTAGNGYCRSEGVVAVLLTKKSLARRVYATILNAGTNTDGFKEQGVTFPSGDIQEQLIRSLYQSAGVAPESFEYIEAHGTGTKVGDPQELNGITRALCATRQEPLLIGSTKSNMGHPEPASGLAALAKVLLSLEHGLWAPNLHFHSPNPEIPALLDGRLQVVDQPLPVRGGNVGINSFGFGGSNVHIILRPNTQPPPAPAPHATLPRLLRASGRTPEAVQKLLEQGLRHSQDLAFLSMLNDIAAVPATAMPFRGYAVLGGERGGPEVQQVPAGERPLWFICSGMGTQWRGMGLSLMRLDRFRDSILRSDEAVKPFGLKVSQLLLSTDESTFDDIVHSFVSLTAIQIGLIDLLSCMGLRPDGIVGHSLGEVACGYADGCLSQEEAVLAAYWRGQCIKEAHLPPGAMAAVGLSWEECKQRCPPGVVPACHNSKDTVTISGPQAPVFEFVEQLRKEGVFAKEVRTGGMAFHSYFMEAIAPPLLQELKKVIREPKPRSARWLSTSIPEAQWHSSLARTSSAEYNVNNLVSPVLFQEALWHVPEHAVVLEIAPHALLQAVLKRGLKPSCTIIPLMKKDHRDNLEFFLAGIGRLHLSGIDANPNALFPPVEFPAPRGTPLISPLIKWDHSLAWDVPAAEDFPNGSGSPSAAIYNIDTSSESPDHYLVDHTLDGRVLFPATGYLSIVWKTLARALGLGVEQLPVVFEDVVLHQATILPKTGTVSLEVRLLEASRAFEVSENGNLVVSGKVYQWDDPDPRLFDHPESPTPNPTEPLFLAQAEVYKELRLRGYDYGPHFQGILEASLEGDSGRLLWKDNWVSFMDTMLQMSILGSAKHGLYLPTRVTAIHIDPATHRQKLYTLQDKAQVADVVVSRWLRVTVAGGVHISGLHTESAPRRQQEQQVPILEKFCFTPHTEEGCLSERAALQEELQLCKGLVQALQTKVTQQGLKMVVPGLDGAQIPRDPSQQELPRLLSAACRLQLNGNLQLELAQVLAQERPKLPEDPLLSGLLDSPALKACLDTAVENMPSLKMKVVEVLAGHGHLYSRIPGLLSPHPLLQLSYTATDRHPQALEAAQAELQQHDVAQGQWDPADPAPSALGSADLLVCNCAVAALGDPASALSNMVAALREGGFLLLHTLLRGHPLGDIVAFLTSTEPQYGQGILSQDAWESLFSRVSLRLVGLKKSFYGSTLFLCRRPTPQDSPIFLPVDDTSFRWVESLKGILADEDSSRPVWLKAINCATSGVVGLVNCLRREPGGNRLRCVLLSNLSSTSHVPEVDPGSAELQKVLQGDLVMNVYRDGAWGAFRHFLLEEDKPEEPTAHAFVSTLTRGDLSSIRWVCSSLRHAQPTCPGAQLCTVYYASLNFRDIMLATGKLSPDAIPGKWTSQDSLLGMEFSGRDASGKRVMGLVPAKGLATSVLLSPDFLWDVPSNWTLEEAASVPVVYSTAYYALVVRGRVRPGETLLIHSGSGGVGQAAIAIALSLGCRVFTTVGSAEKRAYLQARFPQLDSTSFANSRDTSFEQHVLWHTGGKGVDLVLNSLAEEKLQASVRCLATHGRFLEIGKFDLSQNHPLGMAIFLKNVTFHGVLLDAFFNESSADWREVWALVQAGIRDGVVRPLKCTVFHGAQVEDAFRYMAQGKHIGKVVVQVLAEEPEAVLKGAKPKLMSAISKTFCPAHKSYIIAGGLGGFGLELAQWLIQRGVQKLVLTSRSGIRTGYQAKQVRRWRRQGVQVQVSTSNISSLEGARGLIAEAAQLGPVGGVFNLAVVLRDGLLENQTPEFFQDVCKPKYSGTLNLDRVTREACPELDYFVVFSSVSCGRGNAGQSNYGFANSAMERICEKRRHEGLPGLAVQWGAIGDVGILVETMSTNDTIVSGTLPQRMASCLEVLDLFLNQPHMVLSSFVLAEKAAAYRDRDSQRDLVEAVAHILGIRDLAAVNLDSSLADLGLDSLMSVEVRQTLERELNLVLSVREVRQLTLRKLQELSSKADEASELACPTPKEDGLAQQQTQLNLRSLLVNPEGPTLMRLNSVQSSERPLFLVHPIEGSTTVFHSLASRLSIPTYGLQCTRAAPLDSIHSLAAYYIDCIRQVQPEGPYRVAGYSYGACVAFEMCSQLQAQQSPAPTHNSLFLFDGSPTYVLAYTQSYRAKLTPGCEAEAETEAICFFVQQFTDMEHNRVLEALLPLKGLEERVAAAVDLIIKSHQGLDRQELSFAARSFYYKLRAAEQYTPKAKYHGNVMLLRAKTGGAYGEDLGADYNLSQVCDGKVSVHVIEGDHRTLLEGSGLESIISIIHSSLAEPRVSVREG

As for `O=C(O)Cn1c(=O)n(Cc2ccc(Br)cc2F)c(=O)c2ccc(Cl)cc21`, the outcome in test [1], in test [3], in test [4], in test [5], in test [6] and in [7] was inactive. The molecule was classed as inactive in [8] and in test [9]. For the same molecule, the AC50 in test [2] was 73.3 µM (active); in test [10], 87.8 µM (active).
Take `Clc1cc(Cl)c2c(c1)N=C1CCCCCN1C2`: the outcome in test [2], in [3], in test [4], in test [5], in test [6] and in test [7] was inactive. Further, the molecule was classed as inactive in test [8] and in test [9]. The AC50 in [10] was 1.61 µM (active).
`CO[C@H]1/C=C/O[C@@]2(C)Oc3c(C)c(O)c4c(O)c(c(/C=N/N5CCN(C)CC5)c(O)c4c3C2=O)NC(=O)/C(C)=C\C=C\[C@H](C)[C@H](O)[C@@H](C)[C@@H](O)[C@@H](C)[C@H](OC(C)=O)[C@@H]1C`: the molecule was called inactive in test [2], in [3], in test [4], in test [6], in test [8] and in test [9]. In addition, the AC50 in test [10] was 31.2 µM (active).
Turning to `C[C@]12CC[C@@H]3c4ccc(O)cc4CC[C@H]3[C@@H]1CC[C@H]2O`, the AC50 in [2] is 2 µM (active); in test [6] it was 50 µM (active); in test [10], 18.5 µM (active). Besides, the molecule was called inactive in test [3], in [4], in test [5], in test [8] and in test [9].
For `OC12N=C(c3ccccc3)SC1Cc1cc(Cl)ccc12` (stereo not drawn), the call in test [1], in [2], in test [3], in [5] and in test [6] was inactive. Besides, the AC50 is 2.18 µM (active) in [4]; 9.92 µM (active) in test [7]; 16.6 µM (active) in [8]; 15.7 µM (active) in test [9]; 1.21 µM (active) in test [10].
With `CCCCCCCC[Si](OCC)(OCC)OCC`, the result in test [2], in [3], in test [4], in [5], in test [6] and in test [8] was inactive. Besides, the molecule was called inactive in test [9] and in test [10].
`Cc1cc2c(cc1C(F)(F)F)N(C(=O)Nc1ccc(Oc3cccnc3C)nc1)CC2`: the call in test [1], in test [4], in test [5], in [6] and in test [7] was inactive. The AC50 in [2] is 0.257 µM (active); in test [3], 78.5 µM (active); in test [8] it was 46 µM (active); in [9], 46 µM (active); in test [10], 3.67 µM (active).
Consider `Clc1ccccc1C(c1ccccc1)(c1ccccc1)n1ccnc1`, for which the concentration at half-maximal activity (AC50) in [1] was 0.41 µM (active); in [2], 0.00734 µM (active); in test [4], 23.1 µM (active); in [6], 91.2 µM (active); in [7] it was 82.1 µM (active); in test [8], 21 µM (active). Also, the AC50 in test [9] was 96.5 µM (active); in test [10], 9.17 µM (active). The outcome in test [3] and in test [5] was inactive.
For the molecule `Cc1cccc2ccccc12`, the molecule was classed as inactive in test [3], in test [4], in [5], in test [6], in test [7] and in test [8]. Also, the result in test [9] and in [10] was inactive.
As for `Cc1occc1C(=O)Nc1ccc(C(=O)N2CCC(F)(F)/C(=C\C(=O)N3CCC(N4CCCCC4)CC3)c3ccccc32)cc1`, the call in test [3], in test [5] and in [6] was inactive. Also, the AC50 in test [4] is 19.4 µM (active); in [7], 39.9 µM (active); in test [8], 31.2 µM (active); in test [9] it was 44 µM (active); in test [10] it was 16.8 µM (active).
Regarding `O=C1O[C@H]([C@@H](O)CO)C(O)=C1O`, the result in test [3], in test [4], in [5], in test [6], in [7] and in test [8] was inactive. The outcome in test [9] was inactive. Further, the AC50 in test [10] is 61.8 µM (active).
With `C[C@]12CC[C@@H]3c4ccc(O)cc4CC[C@H]3[C@@H]1CCC2=O`, the AC50 in test [2] is 0.849 µM (active); in test [9], 50 µM (active). For the same molecule, the result in test [3], in test [4], in test [5], in [6] and in [8] was inactive.
As to `Cc1c2ccccc2c(C)c2c1ccc1ccccc12`, the AC50 in test [1] was 0.657 µM (active); in test [3], 66.1 µM (active); in test [4], 51 µM (active); in test [6] it was 35.1 µM (active); in [7], 86.4 µM (active); in [8] it was 48.5 µM (active). Further, the AC50 in [9] was 34.2 µM (active); in test [10], 11.9 µM (active). Besides, the molecule was classed as inactive in [2] and in test [5].
As for `CCCCCCCCN(C)CCCCCCCC`, the result in test [2], in test [3], in [4], in test [5], in test [6] and in [8] was inactive. Besides, the molecule was called inactive in [9] and in test [10].
Regarding `NC(=O)c1nc(-c2cccc(-c3cc(F)ccc3OCC(F)(F)C(F)(F)F)c2)n[nH]1`, the call in test [1], in test [2], in test [3], in test [5], in test [6] and in test [9] was inactive. The half-maximal activity concentration (AC50) in [4] was 79 µM (active); in test [8], 50 µM (active); in test [10], 20.1 µM (active).
`CCN(Cc1cccc(S(=O)(=O)O)c1)c1ccc(C(=C2C=CC(=[N+](CC)Cc3cccc(S(=O)(=O)O)c3)C=C2)c2ccccc2S(=O)(=O)[O-])cc1`: the outcome in [3], in test [4], in test [5], in test [6], in test [7] and in test [8] was inactive. Also, in test [9], the outcome was inactive. In test [10], the AC50 is 32.2 µM (active).
For the molecule `CC(=O)N1CCN(c2ccc(OC[C@H]3CO[C@](Cn4ccnc4)(c4ccc(Cl)cc4Cl)O3)cc2)CC1`, the AC50 in test [1] is 1.47 µM (active); in [3], 89.3 µM (active); in test [4], 26.1 µM (active); in test [6] it was 12.3 µM (active); in test [7], 91.1 µM (active); in test [8] it was 13.1 µM (active). The AC50 in [9] is 11.8 µM (active); in [10], 0.698 µM (active). In addition, the outcome in [2] and in test [5] was inactive.
